# Active and inactive are the calls of the source. A call without a number means that no potency is given here. The call rests on the fitted dose curve; in most records, active means well fitted curve in the direction sought with a large enough effect; inconclusive means small, poorly fitted or top-dose-only effect, or another doubt; inactive means no such curve, though single readings can be large or run the other way.
# Target: Hexokinase-4 (Homo sapiens) + Glucokinase regulatory protein (Homo sapiens) (UniProt P35557+Q14397)
# Assay: qHTS assay for inhibitors of recombinant human GCK-GKRP interaction: ADP-Glo assay (AID 743206)
# Conditions: ADP-Glo luminescence, 60 min; series mostly up to 76.9 µM
# Description: Glucokinase (GCK) is a glucose sensor in hepatocytes and pancreatic beta-cells. Hepatic GCK is regulated by glucokinase regulatory protein (GKRP), which is predominantly localized to the liver. GKRP binds to GCK inhibiting its activity in the fasting state while in the presence of glucose the GKRP is displaced. There is an additional layer of regulation by fructose 1-phosphate and fructose 6-phosphate, which inhibit and enhance the GCK-GKRP interaction, respectively. GCK plays a role in glucose homeostasis and there is an interest in the development of strategies to activate GCK to lower blood glucose levels in type 2 diabetes. To date the majority of effort has focused on direct activation of GCK and the assays developed herein look to activate GCK by inhibiting its binding to GKRP. A compound that inhibits the interaction of GCK with GKRP could be important for the treatment of diabetes and can also be used as a tool compound to further elucidate GCK-GKRP biology. To that end, we have developed a sensitive HTS biochemical assay where in GCK activity is coupled to luciferase to interrogate the GCK-GKRP interaction. This assay was screened against a small compound library to look for modulators of activity.
# 2 uL of 15 nM GST-GCK and 15 nM FLAG-GKRP proteins with 2 uM S6P (columns 1-2, 4-48; Millipore, Billerica, MA) are dispensed into Greiner, white solid-bottom 1536-well assay plates; columns 3 receive buffer without GCK as a control for maximum inhibition. Compounds (23 nL) are then transferred via Kalypsys pin tool equipped with 1536-pin array (10 nL slotted pins, V&P Scientific, San Diego, CA). The library compounds are in columns 5-48 and columns 1-4 serve as controls with DMSO in columns 1 and 3 and 26 mM 1:1.5 fold serial of gluckokinase activator (GKA-EMD) in column 2 and 26 mM of the glucokinase activator (GKA-EMD) in column 4. Following addition of compound, 1 uL of ATP […] is added, and the plate is incubated for 60 minutes at room temperature. The amount of ADP is then quantified by the ADP-Glo Kit (Promega, Madison, WI). First, 2 uL of the first kit reagent is added, and the reaction is incubated for 45 minutes; then, 4 uL of the second kit reagent are added and the reaction is incubated for 30 minutes at which time the luminescence is read on a Viewlux plate reader (Perkin-Elmer, Waltham, MA). The final concentration of reagents in the reaction are 0.4 mM ATP, 25 mM Hepes pH 7.6, 25 mM KCl, 2 mM MgCl2, 1 mM DTT, 0.025% BSA, 0.01% Tween 20, 5 mM glucose. Data are normalized to DMSO-treated control columns with (maximum signal) and without (minimum signal) enzyme.
# Chain of Hexokinase-4 (Homo sapiens) + Glucokinase regulatory protein (Homo sapiens) (P35557 whole entry, looked up): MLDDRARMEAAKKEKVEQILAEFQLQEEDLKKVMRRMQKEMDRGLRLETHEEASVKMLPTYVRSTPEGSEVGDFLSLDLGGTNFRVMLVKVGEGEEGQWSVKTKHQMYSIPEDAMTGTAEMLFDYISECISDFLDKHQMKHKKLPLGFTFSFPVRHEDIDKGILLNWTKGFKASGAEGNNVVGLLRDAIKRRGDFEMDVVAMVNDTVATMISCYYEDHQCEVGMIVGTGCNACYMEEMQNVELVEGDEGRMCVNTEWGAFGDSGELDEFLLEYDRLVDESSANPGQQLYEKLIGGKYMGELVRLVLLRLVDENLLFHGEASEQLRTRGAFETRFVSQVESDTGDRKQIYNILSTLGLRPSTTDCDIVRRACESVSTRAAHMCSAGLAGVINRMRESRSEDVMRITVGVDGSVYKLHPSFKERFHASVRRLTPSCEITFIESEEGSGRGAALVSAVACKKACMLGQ
# Chain of Hexokinase-4 (Homo sapiens) + Glucokinase regulatory protein (Homo sapiens) (Q14397 whole entry, looked up): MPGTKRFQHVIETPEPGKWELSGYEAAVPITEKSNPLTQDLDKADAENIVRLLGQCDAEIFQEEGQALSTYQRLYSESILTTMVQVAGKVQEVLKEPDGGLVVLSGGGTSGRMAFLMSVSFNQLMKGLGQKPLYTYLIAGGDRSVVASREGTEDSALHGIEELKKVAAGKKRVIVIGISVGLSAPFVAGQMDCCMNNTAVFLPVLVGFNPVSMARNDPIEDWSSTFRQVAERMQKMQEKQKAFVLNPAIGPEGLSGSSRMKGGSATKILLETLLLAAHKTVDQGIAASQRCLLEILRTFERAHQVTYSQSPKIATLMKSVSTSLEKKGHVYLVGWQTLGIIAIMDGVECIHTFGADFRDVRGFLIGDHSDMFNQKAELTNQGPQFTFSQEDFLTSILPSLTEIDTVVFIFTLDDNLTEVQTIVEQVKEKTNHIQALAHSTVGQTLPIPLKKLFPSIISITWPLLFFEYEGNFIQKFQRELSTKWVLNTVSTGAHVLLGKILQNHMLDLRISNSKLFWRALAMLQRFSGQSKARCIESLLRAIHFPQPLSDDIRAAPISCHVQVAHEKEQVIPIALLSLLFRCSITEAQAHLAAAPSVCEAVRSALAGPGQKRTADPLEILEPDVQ
row,Compound,Potency
1,O=[N+]([O-])c1cccc2c(Br)[nH]nc12,inactive
2,NOCC(=O)O,inactive
3,CCCC[C@@]1(C2CCCC2)Cc2cc(OCC(=O)O)c(Cl)c(Cl)c2C1=O,inactive
4,C[C@H](NC(=O)/C(C#N)=C/c1ccc(O)c(O)c1)c1ccccc1,inactive
5,C[C@H](O)C(=O)C1=Nc2c(nc(N)[nH]c2=O)NC1,inactive
6,Cn1c(=O)c2[nH]c(C3CCCC3)nc2n(C)c1=O,inactive
7,COc1ccccc1N1CCN(CCCCNC(=O)c2ccc3ccccc3c2)CC1,inactive
8,N[C@@H](Cc1c[nH]c2ccccc12)C(=O)O,inactive
9,Cn1c(=O)[nH]c2ncn(C)c2c1=O,inactive
10,CCCN(CCc1ccccc1)C1CCc2c(O)cccc2C1 (stereo not given),inactive
11,Cn1cc(C(=O)OCC2CCN(CCNS(C)(=O)=O)CC2)c2ccccc21,inactive
12,OC[C@H]1O[C@@H](n2cnc3cncnc32)[C@H](O)[C@@H]1O,inactive
13,CC1CNCCN1S(=O)(=O)c1cccc2cnccc12 (stereo not given),inactive
14,CN(C)CCC(c1ccc(Br)cc1)c1ccccn1 (stereo not given),inactive
15,NS(=O)(=O)c1cccc2c1c([N+](=O)[O-])cc1nc(O)c(O)nc12,inactive
16,CCCCCCCCCCC(C)(C)C(=O)Nc1c(OC)cc(OC)cc1OC,inactive
17,CC(C)Cn1c(=O)n(C)c(=O)c2[nH]cnc21,inactive
18,O=c1ccn([C@@H]2O[C@H](COP(=O)(O)OP(=O)(O)O)[C@@H](O)[C@H]2O)c(=O)[nH]1,inactive
19,CC1CCN=C(N)S1 (stereo not given),inactive
20,Cn1ccnc1,inactive

row,Compound,Potency
1,Cc1ccc2c(c1)C(N1CCN(C)CC1)=Nc1cccnc1N2,inactive
2,COc1ccc2c(c1)c(CC(=O)O)c(C)n2C(=O)c1ccccc1,inactive
3,Clc1nccc2c1ccc1ccccc12,inactive
4,Cc1cc(Cn2cnc3c2C[C@@H](C(=O)O)N(C(=O)C(c2ccccc2)c2ccccc2)C3)ccc1N,inactive
5,CC1=C(/C=C/C(C)=C/C=C/C(C)=C\C(=O)O)C(C)(C)CCC1,inactive
6,O=C(O)CCC(=O)N1CCCC1C(=O)O (stereo not given),inactive
7,OC1(c2ccc(Cl)cc2)CCN(Cc2c[nH]c3ccccc23)CC1,inactive
8,CCCCCCCCCC(=O)NC(CN1CCOCC1)[C@H](O)c1ccccc1 (stereo not given in full),inactive
9,CCCn1c(=O)c2[nH]c(C3CCCC3)nc2n(CCC)c1=O,inactive
10,NC(C(=O)N[C@@H]1C(=O)N2C(C(=O)O)=C(Cl)CS[C@H]12)c1ccccc1 (stereo not given in full),inactive
11,c1ccc2c(c1)CCC[C@H]2Nc1nc2ccccc2[nH]1,inactive
12,COC(=O)C(N)Cc1ccc(Cl)cc1 (stereo not given),inactive
13,O=c1cc(-c2ccccc2)[nH]c2nc(Cl)ccc12,inactive
14,NC(N)=NC(N)=Nc1ccccc1,inactive
15,CC(N)(Cc1ccc(O)c(O)c1)C(=O)O (stereo not given),inactive
16,Nc1nc2ccc(Cl)cc2c2nc(-c3ccco3)nn12,inactive
17,CCCCC[C@H](CC(=O)NO)C(=O)N[C@H](C(=O)N1CCC[C@H]1CO)C(C)C,inactive
18,O=C(O)C1CCCNC1 (stereo not given),inactive
19,O=c1onc2n1-c1cc(Br)ccc1OC2,inactive
20,C[C@](Cc1ccc(O)c(O)c1)(NN)C(=O)O,inactive

# From PubChem BioAssay (NCATS)
